# Where “and” joins values, the source holds several entries; their conditions need not be identical. Equal entries are not always repeated. Results filed as inconclusive are left out. Some compounds were tested as several samples or in several runs, with calls that do not always agree. Calls of active or inactive are those of the source. Calls come from the whole dose curve; as a rule, active = well fitted cell-killing curve with a large enough effect; inconclusive = small, poorly fitted or top-dose-only effect, or effect the other way; inactive = no such curve, though single readings can be large or run the other way.
# Assay: Viability qHTS for spleen associated tyrosine kinase inhibitor (SYKi) naive MV4-11 cells (AID 1963823); note: nearly all actives have a fitted effect of over 40% in size
# Details: MV4-11 AML viability, CellTiter-Glo luminescence, 72 h; series mostly up to 45 µM; viability (% of control): at the top concentration
# From the text: Department of Medicine, Hematology/Oncology
# University Hospital Frankfurt, Germany.
# Trials have shown promising clinical activity of the selective SYK inhibitor entospletinib in patients with high expressing HOXA9/MEIS1 acute leukemias. As the development of resistance mechanisms is a common problem in the use of targeted drugs, we performed a chemical library screen to identify drug sensitivities in SYK inhibitor resistant AML cells. […] Glucocorticoids are potent immunosuppressants which work in part by inhibiting the transcription of cytokine genes.
# Described herein is a viability screen to look for activity in the SYK inhibitor naive cell line against four NCATS compound libraries (MIPE 5.0, NPC, NPACT, and Kinase) totaling 11372 compounds. Active hits were reacquired for confirmation and further secondary assay testing.
# SEQUENCE No. (e.g., 1, 2, 3, etc.); […] (e.g., Cells, Incubation, Reagent, etc.); VALUE; DESCRIPTION.
# 1; Media; 2uL; white, solid-bottom Corning assay plate.
# 2; Compounds; 23nL; Echo acoustic dispenser.
# 3; Cell; 5uL; 500 cells per well.
# 4: Incubation; 72hr; 37 C, 5% CO2, 95% humidity.
# 5; Reagent; 3uL; CellTiter-Glo reagent (Promega).
# 6; Incubation; 10min; room temperature.
# 7; Detection; Luminescence; ViewLux plate reader (PerkinElmer).
# NOTES (numbers refer to Sequence numbers above
# 1. Quantitative high-throughput screening (qHTS) of small molecule compounds was conducted on naive SYKi MV4-11 cell line.
# 2. Twenty-three nanoliter of small molecule compounds were added to each assay plates using the Echo acoustic dispenser (Beckman Coulter).
# 3. Cells were seeded into the assay plates at a final density of 500 cells in 5uL of media per well using the Multi-drop Combi dispenser.
# 4. Plates were covered with stainless steel gasketed lids and incubated for 72 hours at standard cell culture conditions.
# 5. Viability was assessed by adding 3uL of CellTiter-Glo detection reagent (Promega).
# 6. Plates were covered with gasket lids and incubated for 10 minutes at room temperature.
# 7. Luminescence was measured on a ViewLux plate reader (PerkinElmer).
# Potency is the fitted concentration of half-maximal effect.
Structure (SMILES),viability (% of control),Potency
Oc1ccc(Cl)cc1,67.3% (inactive),
C[C@H]1O[C@@H](n2cnc3c(N)ncnc32)C[C@@H]1O,38.1% (inactive),
CC(C)=C1CC[C@]23CO[C@H](C2)[C@@](O)(C(=O)O)CCC13 (stereo not given in full),57.2% (inactive),
C=C(C)C(=O)O[C@H]1[C@@H]2[C@H](C)C(=O)O[C@@H]2C[C@@H](C)[C@@H]2C=CC(=O)[C@]21C,,1.43 µM (active)
C[N@@+]1(CC2CC2)CC[C@]23c4c5ccc(O)c4O[C@H]2C(=O)CC[C@@]3(O)[C@H]1C5,111% (inactive),
C[C@@H]1O[C@@H](O[C@@H]2C=C3CC[C@@H]4[C@H](CC[C@]5(C)[C@@H](c6ccc(=O)oc6)CC[C@]45O)[C@@]3(C)CC2)[C@H](O)[C@H](O)[C@H]1O,,0.006 µM (active)
COC1=C[C@@H]2[C@@H]3Cc4ccc(OC)c(O)c4[C@]2(CCN3C)CC1=O,64.5% (inactive),
CC/C=C/C=C/C1(C)OC(OC)=C(C(=O)C2C(C)C(=O)c3cc(OC)c(O)c(O)c3C2(C)O)C1=O (stereo not given),,10 µM (active)
CC(C)[C@H]1OC(=O)[C@H](Cc2ccccc2)N(C)C(=O)[C@@H](C(C)C)OC(=O)[C@H](Cc2ccccc2)N(C)C(=O)[C@@H](C(C)C)OC(=O)[C@H](Cc2ccccc2)N(C)C1=O,,3.85 µM (active)
Cc1nnc2n1-c1sc(CCC(=O)N3CCOCC3)cc1C(c1ccccc1Cl)=NC2,87.5% (inactive),
CNC(=O)Oc1cccc2ccccc12,60.6% (inactive),
CC1=CC2/C=C(\C)CCC(O)C(O)/C=C/C(=O)OC23C(=O)NC(CC(C)C)C3C1C (stereo not given),,7.96 µM (active)
O=C(Nc1ccncc1)C(=O)c1cn(Cc2ccc(Cl)cc2)c2ccccc12,,0.132 µM (active)
CCN(CC)CCOC(=O)C(C)(c1ccccc1)c1ccccc1,64.7% (inactive),
CCCCCCC1C(=O)O[C@H](C)[C@H](NC(=O)c2cccc(NC=O)c2O)C(=O)O[C@@H](C)[C@@H]1OC(=O)CC(C)C (stereo not given in full),,0.517 µM (active)
CS(=O)(=O)c1ccc(C(=O)C2C(=O)CCCC2=O)c([N+](=O)[O-])c1,,6.24 µM (active)
Cc1ncc(OC[C@@]2(c3cccc(F)c3)C[C@H]2C(=O)Nc2ccc(F)cn2)c(C)n1,84.9% (inactive),
CCOC(=O)NC(O)C(Cl)(Cl)Cl (stereo not given),75% (inactive),
COC(=O)C12C(=O)C(C)(O)C(=O)C1(C)C(C)=CC1C34CCC(OC3=O)C(C)(C)C4CCC12C (stereo not given),75.9% [at 17.3 µM] (inactive),
CCC1(c2ccccc2)C(=O)N(COC)C(=O)N(COC)C1=O,73.6% (inactive),

Structure (SMILES),viability (% of control),Potency
CC(=O)OC[C@]12[C@H](OC(C)=O)C(=O)[C@@H]3[C@@H](O)[C@@]14O[C@@]3(C)COC(=O)c1cccnc1[C@@H](C)[C@H](C)C(=O)O[C@@H]([C@H](OC(C)=O)[C@@H]2OC(C)=O)[C@]4(C)O,,5.44 µM (active)
COC1CC(O[C@H]2CC[C@@]3(C)C(CCC4C3CC[C@]3(C)C(C5=CC(=O)OC5)CCC43O)C2)OC(C)C1OC1OC(COC2OC(CO)C(O)C(O)C2O)C(O)C(O)C1O (stereo not given in full),,1.23 µM (active)
C[C@@H]1CCC/C=C/[C@H]2C[C@@H](O)C[C@@H]2[C@@H](O)/C=C/C(=O)O1,,0.184 µM (active)
C=C1C[C@@H]2[C@H](CC[C@]3(C)C(=O)CC[C@@H]23)[C@@]2(C)C=CC(=O)C=C12,,9.44 µM (active) and 14.8 µM (active)
NCCc1ccc(O)cc1,53.4% (inactive),
COC[C@H]1OC(=O)c2coc3c2[C@@]1(C)C1=C(C3=O)[C@@H]2CC[C@H](O)[C@@]2(C)C[C@@H]1OC(C)=O,,11.6 µM (active)
COC1CC(O[C@H]2CC[C@@]3(C)C(=CCC4C3C(O)[C@@H](O)[C@]3(C)[C@@H](C(C)=O)CC[C@]43O)C2)OC(C)C1OC1CC(OC)C(OC2OC(C)C(O)C(O)C2O)C(C)O1 (stereo not given in full),67.1% [at 9.25 µM] (inactive),
CC12CCC3C(CCC4(O)CC(O)CCC34C=O)C1(O)CCC2C1=CC(=O)OC1 (stereo not given),,0.366 µM (active)
COC(C)(C)CCCC(C)C/C=C/C(C)=C/C(=O)OC(C)C (stereo not given),99.4% (inactive),
Cc1ccc(S(=O)(=O)N[C@@H](CCCCN)C(=O)CCl)cc1,78.2% (inactive),
COc1ccc(C(=O)c2c(C)n(CCN3CCOCC3)c3cc(I)ccc23)cc1,,13.2 µM (active)
CN1C(=O)CN=C(c2ccccc2)c2cc([N+](=O)[O-])ccc21,81.6% (inactive),
C=C1CC[C@@]2(O)[C@H]3Cc4ccc(O)c5c4[C@@]2(CCN3CC2CC2)[C@H]1O5,88.5% (inactive),
FC(F)(F)c1cccc(C2=CCN(CCc3ccc4ccccc4c3)CC2)c1,79.7% (inactive),
CCNC(=O)CC1N=C(c2ccc(Cl)cc2)c2cc(OC)ccc2-n2c(C)nnc21 (stereo not given),,14.8 µM (active) and inactive and 517 nM (active)
CC(C)C[C@H](CN)CC(=O)O,82.7% (inactive),
C/C=C(\C)C(=O)OC1CC2C(CC=C3CC(OC4CC(OC)C(OC5CC(OC)C(OC6OC(C)C(OC7OC(CO)C(O)C(O)C7O)C(OC)C6O)C(C)O5)C(C)O4)CCC32C)C2(O)CCC(C(C)=O)C12C (stereo not given),73.7% [at 9.25 µM] (inactive),
NC(=O)c1ncn2c1CN=C(c1ccccc1Br)c1cc(F)ccc1-2,,20.6 µM (active)
Oc1ccc2[nH]cc(CCCCN3CC=C(c4ccccc4)CC3)c2c1,,8.41 µM (active)
CCOC(=O)NC(C)(C)Cc1ccc(Cl)cc1,77.8% (inactive),
